Screens: PubChem, several laboratories
A selection: hits, their analogues and other compounds. The true share with any hit is near 2%.
PAX8 inh HTS: inhibitors of PAX8-driven TPO luciferase reporter, primary screen, RMG-I cells, single concentration; SteadyGlo, 24 h; inhibition, % at 12.6 µM; hit rate 1.2% among 360,000; AID 652154, 2013;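 active = mean replicate inhibition at least 60% with every replicate also reaching 60%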;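 also: luciferase light reporting Pax8 driven TPO promoter activity; plate controls were median of neutral control wells for no effect and mitoxantrone controls for full effect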
EWS-Fli inh: EWS/Fli-driven NR0B1 reporter inhibitors, primary screen, A673 cells, NR0B1 luciferase, luminescence, MLPCN library; viability-normalised; inhibition, % at 12.6 µM; hit rate 0.67% among 350,000; AID 651661, 2012;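 active = mean inhibition of at least 50% after viability correction, with every replicate also passing that limit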;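 also: firefly luciferase signal divided by Alamar Blue viability fluorescence both relative to DMSO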
CF NFkB inh: inhibitors of PAF-induced NF-kB signaling, primary screen, cell-based, GFP fluorescence, uHTS | inhibition, % at 5 µM | hit rate 0.86% among 360,000 | AID 588850, 2011 | KKLEB NF-kB-GFP reporter, GFP fluorescence overnight;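 active = at least 50% inhibition at 5 µM, scaled per plate between neutral and stimulator controls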;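 also: PAF is a Pseudomonas aeruginosa culture filtrate used as stimulus; plate controls were PAF-stimulated DMSO wells for no effect and unstimulated DMSO wells for full effect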
LGR2 inh: inhibitors of bursicon-induced LGR2 CRE-luciferase signal, primary screen, cell-based, HEK293, CRE-luciferase reporter, bursicon stimulation. inhibition, % at 9.99 µM. Drosophila bursicon receptor LGR2 (rickets). bursicon-stimulated, 4 h. hit rate 0.35% among 380,000. AID 720647, 2013;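 active = drop in luminescence signal, shown as inhibition above about 50% in the replicate tests, limit read from the data, passing the limit was not always enough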;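 also: agonist challenge used bursicon conditioned medium at about half maximal strength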
Shn3 inh set2: reduction of Shn3 3'UTR firefly luciferase signal, primary screen, Schnurri-3 inhibitor project, cell-based, Clone20 osteoblasts, set 2. Clone20 osteoblast Shn3 3'UTR firefly luciferase, 24 h. inhibition, % at 12.5 µM. hit rate 0.52% among 360,000;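 active = mean inhibition of at least 75% with every replicate also reaching 75%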;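 also: 0% = median of neutral control wells and 100% = pilot-screen positive control compound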
KKLEB tox: cytotoxicity in KKLEB CF airway cells, primary screen, cytotoxicity control for CF NF-kB inhibitor project, cell-based, uHTS, fluorescence assay plates | KKLEB CF airway cells viability, ATPlite luminescence, overnight; hits give low values; cells stimulated with P. aeruginosa culture filtrate | activity change (cytotoxicity), % at 5 µM | hit rate 0.36% among 360,000 | AID 602141, 2011;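 active = corrected activity change at or below -50% at 5 µM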
Active calls of the source: *; x = no result shown.

SMILES	PAX8 inh HTS	EWS-Fli inh	CF NFkB inh	LGR2 inh	Shn3 inh set2	KKLEB tox
N#Cc1ccc(-c2ccc([C@H]3[C@@H](CO)N4CCCCN(S(=O)(=O)c5ccccc5)C[C@@H]34)cc2)cc1	-4.5	-12.9	x	20.7	x	x
COc1ccc(NC(=O)Nc2ccc3c(c2)CC(=O)N([C@H](C)CO)C[C@H](C)[C@H](CN(C)Cc2ccc(Oc4ccccc4)cc2)O3)cc1	21.0	17.9	x	-0.1	x	x
COc1cc(C2c3cc4c(cc3OC(NNC(N)=S)C2C)OCO4)cc(OC)c1OC (centres undefined)	85.2*	61.3*	43.8	2.4	-21.7	-22.0
C[C@@H]1CN([C@@H](C)CO)C(=O)c2cccc(NC(=O)C3CC3)c2O[C@@H]1CN(C)Cc1ccc2c(c1)OCO2	x	2.0	x	3.1	x	x
C[C@H](CO)N1C[C@H](C)[C@H](CN(C)Cc2ccccc2)Oc2ccc(NC(=O)Nc3ccc(C(F)(F)F)cc3)cc2CC1=O	23.8	-0.7	x	6.3	x	x
COc1ccc(-c2nc(-c3ccncc3)no2)c(OC)c1	-42.7	34.5	-17.6	65.7*	1.0	5.1
CCCCCCc1cc2cc(C(=O)Nc3ccc(OC)cc3)c(=O)oc2cc1O	1.9	9.4	51.6*	40.9	18.3	-56.6*
Cc1noc(C)c1NC(=O)Nc1ccc2c(c1)C(=O)N([C@H](C)CO)C[C@H](C)[C@H](CN(C)S(=O)(=O)c1c(C)noc1C)OCCCC[C@@H](C)O2	-23.1	-18.1	x	-9.6	x	x
Cc1cnc(NC(=O)COc2ccccc2Cl)s1	x	x	-3.2	91.2*	62.5	-24.2
C[C@H]1CN([C@@H](C)CO)C(=O)Cc2cc(NS(=O)(=O)c3ccc(F)cc3)ccc2O[C@@H]1CN(C)S(C)(=O)=O	1.8	3.6	x	1.6	x	x
N#C/C(=N/Nc1ccc(OC(F)(F)F)cc1)C(N)=S	80.8*	-35.0	64.3*	33.4	-30.1	-48.3
C[C@H](CO)N1C[C@H](C)[C@H](CN(C)CC2CCCCC2)OCCCC[C@H](C)Oc2ccc(NC(=O)Cc3ccccc3)cc2C1=O	-17.7	-22.0	x	11.3	x	x
O=C(N[C@@H]1CC[C@H](CCNS(=O)(=O)Cc2ccccc2)O[C@H]1CO)c1ccccc1F	0.6	3.8	x	20.0	x	x
COc1cc(OC)c(OC)cc1/C=C1\CC(C)C/C(=C\c2cc(OC)c(OC)cc2OC)C1=O (centres undefined)	74.1*	5.3	22.5	16.4	93.6*	8.7
CN1C(=O)c2cc(NC(=O)c3cccc(F)c3)ccc2OC[C@H]2O[C@@H](CC(=O)N3CCc4ccccc4C3)CC[C@H]21	23.3	5.0	x	0.6	x	x
COc1ccc2nc(NC(=O)C3CCN(S(=O)(=O)c4cccc5nsnc45)CC3)sc2c1	62.9*	x	44.4	x	57.6	-5.8
O=C(NC1CCCCC1)c1n[nH]c2c1CCCCC2	54.7	78.6*	4.2	91.1*	47.9	-32.9
O=C(CCCCCCC(=O)Nc1ccccc1)NO	101.5*	71.2*	x	-16.9	-261.4	x
N#C/C(=C\c1ccc(-c2ccc(F)cc2)o1)C(=O)Nc1nc(-c2cccs2)cs1	-3.6	-9.8	32.0	28.7	5.8	-33.6
CC1(C)C[C@H](O)[C@]2(CO)CC[C@]3(C)C(=CCC4[C@@]5(C)CC[C@H](O)C(C)(C)C5CC[C@]43C)[C@@H]2C1 (some centres undefined)	x	-2.0	19.3	x	-1.8	-5.5
CCCc1nc(SCC(=O)N2CCC(Cc3ccccc3)CC2)c2c(=O)n(C)c(=O)n(C)c2n1	-1.1	3.8	28.5	16.6*	5.8	2.7
CCN(Cc1ccccc1)c1ccc(/C=C(\C#N)c2ccccn2)cc1	-212.3	x	-5.4	-96.9	-42.5	9.2
CN1c2ccccc2C(C)(C)[C@]12C=Cc1cc(O)ccc1O2	x	x	4.7	2.9	86.7*	10.1
CNC[C@@H]1Oc2cc(-c3cncnc3)ccc2S(=O)(=O)N([C@@H](C)CO)C[C@H]1C	x	-1.7	x	2.3	x	x
Cc1cc(-n2c(SCC(=O)Nc3ccc(Br)cc3)nc3n[nH]c(C)c3c2=N)ccc1Cl	15.8	x	32.2	-1.8	54.4	-20.5
SMILES	PAX8 inh HTS	EWS-Fli inh	CF NFkB inh	LGR2 inh	Shn3 inh set2	KKLEB tox
COc1ccc(NC(=O)N(C)C[C@@H]2Oc3ccc(NS(C)(=O)=O)cc3C(=O)N([C@H](C)CO)C[C@@H]2C)cc1	x	4.4	x	-17.0	x	x
COc1ccccc1C(=O)N(CCC1CCCN1C)c1nc2ccccc2s1 (centres undefined)	-104.0	61.4*	-1.9	97.5*	31.0	-15.6
C[C@@H]1CN([C@@H](C)CO)C(=O)c2cccc(NC(=O)Nc3ccc(C(F)(F)F)cc3)c2O[C@@H]1CN(C)CC1CCCCC1	x	60.6*	x	x	x	x
O=C(CN1CCOCC1)N1CC2(C1)[C@@H](c1ccccc1)[C@@H](CO)N2Cc1cccc(F)c1	-6.1	0.2	x	-4.6	x	x
CCC(=O)NC(c1ccc(C)cc1)c1ccc2cccnc2c1O (centres undefined)	91.5*	31.7	1.7	34.0	89.8*	-2.1
CCOc1ccc2[nH]c(C(=O)N/N=C/c3ccccc3OC)cc2c1	2.6	39.9	24.0	-10.2	-17.3	-8.0
C[C@@H]1CCCCO[C@H](CN(C)CC2CCCCC2)[C@H](C)CN([C@@H](C)CO)C(=O)c2cc(NC(=O)Nc3ccc(C(F)(F)F)cc3)ccc2O1	-11.1	81.2*	x	-4.2	x	x
COc1ccc(CN2C(=O)C(C)Nc3ncnc(N4CCOCC4)c32)cc1 (centres undefined)	69.2*	15.7	11.9	-7.1	16.0	-4.3
Cc1ccc(S(=O)(=O)N(C)C[C@H]2OCCCC[C@H](C)Oc3ccc(NS(=O)(=O)c4ccc(Cl)cc4)cc3C(=O)N([C@H](C)CO)C[C@H]2C)cc1	31.1	-2.6	x	15.7	x	x
COc1cccc(N2CCN(C(=O)c3ccc(CS(=O)c4ccccc4Cl)o3)CC2)c1 (centres undefined)	93.4*	51.3*	48.5	-4.9	15.0	-17.3
O=S(=O)(Nc1ccc(O)c2ccccc12)c1cccs1	23.3	-5.5	86.5*	-36.8	24.4	-8.2
Cc1cc(C)c(S(=O)(=O)/N=C2/C=C(SCC(=O)O)C(=O)c3ccccc32)cc1C	x	x	55.8*	x	21.7	-4.2
CC(=O)c1cccc(NS(=O)(=O)c2ccc(-c3cnc(C4CC4)o3)cc2)c1	40.5	x	13.5	-16.4	85.2*	-11.5
